From PubChem BioAssay (NCI)
About 79,000 compounds went through this panel and 15% of them were active in at least one assay; those are over-represented in the sample as a whole. Calls of active or inactive are those of the source. Rule as the data show it: active = growth inhibition above about 70%; inactive = the rest.

assay: NCI Yeast Anticancer Drug Screen. Data for the sgs1 mgt1 strain (AID 161);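 also: 0% = growth of cultures given vehicle only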; conditions: S. cerevisiae sgs1 mgt1 strain, at 50.0 µM, active compounds read high
Outline: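 Compounds are added to genetically altered yeast, and growth is compared with cultures given vehicle alone to give percent inhibition.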

Structure (SMILES)	growth inhibition
O=C1NC(CSSCC2NC(=O)N(c3ccccc3)C2=O)C(=O)N1c1ccccc1 (centres undefined)	93.6% (active)
CCCCCCCCCCCCOP(=O)(N1CC1(C)C)N1CC1(C)C (centres undefined)	82.8% (active)
Cc1cccc(/C=N/NC(=S)Nc2ccc(Cl)cc2)n1	87% (active)
CN1CCCCC1c1cc2c3ccccc3ccn2c1-c1ccccc1 (centres undefined)	98.7% (active)
CN(Cc1ccccc1)CC(O)c1cc(-c2ccc(Cl)cc2)nc2ccccc12 (centres undefined)	99.2% (active)
OC1CCN(c2c3ccccc3nc3ccccc23)CC1	2.65% (inactive)
CCC1=C(c2ccc(OC(C)=O)cc2)Cc2cc(OC(C)=O)ccc21	5.55% (inactive)
Cc1cccc(C)c1NC(=O)CSC(N)=O	87.2% (active)
c1ccc([B-](c2ccccc2)(c2ccccc2)c2ccccc2)cc1	98.2% (active)
[Fe+2].c1cc[cH-]c1.c1ccc(-c2ccc[cH-]2)cc1	-9.4% (inactive)
O=C(CC1(O)CCCCC1)OC1CCCC1	5.85% (inactive)
OC1(c2ccccc2)c2ccccc2Sc2ccccc21	99.2% (active)
CC(CN(C)C)C(=O)/C=C/c1ccc(C(C)C)cc1 (centres undefined)	97.2% (active)
CSc1cccc(N2C(=O)C=CC2=O)c1	94% (active)
O=c1c2ccccc2nc(-c2ccccc2)n1NC(=S)Nc1ccc(Cl)cc1[N+](=O)[O-]	40.6% (inactive)
COc1ccc(OC(C)=O)c2c1CCC=CC2=O	61.3% (inactive)
CC(=O)Nc1ccc2c(c1)Cc1cccc(F)c1-2	22.4% (inactive)
CCC(c1ccc(O)cc1)C(O)(CC)c1ccc(O)cc1 (centres undefined)	65.1% (inactive)
Cn1c(-c2ccccc2)c(CCNC(=O)C2CCC2)c2ccccc21	79.2% (active)
FC(F)(F)c1ccccc1NC(=S)SCc1ccco1	87.7% (active)
O=[N+]([O-])C1=Cc2cc(Cl)ccc2OC1c1cccc2ccccc12 (centres undefined)	84.2% (active)
NC(=O)c1c(Cl)nc2n1CCS2	-1.3% (inactive)
CCCCCC(C)C1=NC(C)(C)CC(C)O1 (centres undefined)	-0.45% (inactive)
CCCCCCCCCCCCCCCCN(C)c1ccc(S(=O)(=O)O)cc1[N+](=O)[O-]	90.5% (active)
O=C(c1cccnc1)N(C1CCCCC1)C1CCCCC1	3.4% (inactive)

assay: NCI Yeast Anticancer Drug Screen. Data for the cln2 rad14 strain (AID 165);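 also: 0% = growth equal to vehicle treated cultures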; conditions: S. cerevisiae cln2 rad14 strain, at 5.0 µM (retest, dose inferred, filed as 0.5), active compounds read high
Outline: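 Relative to vehicle controls, growth inhibition of compound-treated cln2 rad14 yeast was recorded.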

Structure (SMILES)	growth inhibition
Cc1ccc(/C=C2\CCCC(CN3CCCCC3)C2=O)cc1 (centres undefined)	45% (inactive)
Oc1ccc(CCCCCc2ccc(O)cc2)cc1	1% (inactive)
COC(=O)c1ccccc1CC(Cc1ccc2c(c1)CCC2)C(=O)OC (centres undefined)	9% (inactive)
CN=C1NS(=O)(=O)c2ccccc21	0% (inactive)
CCCCC/C(=C/C=C/c1ccc(Cl)cc1)CN(C)C	13% (inactive)
O=S(=O)(O)c1ccc2c(c1)C1C(C3C2C2(Cl)C(Cl)=C(Cl)C3(Cl)C2(Cl)Cl)C2(Cl)C(Cl)=C(Cl)C1(Cl)C2(Cl)Cl (centres undefined)	34% (inactive)
Cc1ccc(S(=O)(=O)N/N=C/c2oc(-c3cccc([N+](=O)[O-])c3)c(-c3cccc([N+](=O)[O-])c3)c2[N+](=O)[O-])cc1	27% (inactive)
CCN(CC)C(C)(C)C(=O)/C=C/c1ccc(Cl)cc1	-9% (inactive)
Fc1ccc(NC(=S)SCc2ccc(Cl)c(Cl)c2)c(F)c1	-6% (inactive)
CC[C@@]1(OP(=O)(O)O)C(=O)OCc2c1cc1n(c2=O)Cc2cc3ccccc3nc2-1	-11% (inactive)
CC(C)C1=CC2=CCC3C(C)(C(=O)O)CCCC3(C)C2CC1 (centres undefined) (tested in a mixture with another compound)	-17% (inactive)
C=CCSc1nc2ccccc2c(=O)n1Cc1ccco1	27% (inactive)
COC(=O)c1c(C)cccc1C1CN=NC12Cc1ccc(C)c(C)c1C2=O (centres undefined)	1% (inactive)
CC(=O)N=C1N(/C=C2\C(=O)Oc3ccccc3C2=O)C(=O)/C(=C/c2cccc(Cl)c2Cl)N1C	7% (inactive)
O=C1NC(CSSCC2NC(=O)N(c3ccccc3)C2=O)C(=O)N1c1ccccc1 (centres undefined)	1% (inactive)
CCCCCCCCCCCCOP(=O)(N1CC1(C)C)N1CC1(C)C (centres undefined)	16% (inactive)
Cc1cccc(/C=N/NC(=S)Nc2ccc(Cl)cc2)n1	-25% (inactive)
CN1CCCCC1c1cc2c3ccccc3ccn2c1-c1ccccc1 (centres undefined)	-7% (inactive)
CN(Cc1ccccc1)CC(O)c1cc(-c2ccc(Cl)cc2)nc2ccccc12 (centres undefined)	1% (inactive)
OC1CCN(c2c3ccccc3nc3ccccc23)CC1	24% (inactive)

Structure (SMILES)	growth inhibition
CCC1=C(c2ccc(OC(C)=O)cc2)Cc2cc(OC(C)=O)ccc21	-9% (inactive)
Cc1cccc(C)c1NC(=O)CSC(N)=O	5% (inactive)
c1ccc([B-](c2ccccc2)(c2ccccc2)c2ccccc2)cc1	4% (inactive)
[Fe+2].c1cc[cH-]c1.c1ccc(-c2ccc[cH-]2)cc1	1% (inactive)
O=C(CC1(O)CCCCC1)OC1CCCC1	-14% (inactive)
OC1(c2ccccc2)c2ccccc2Sc2ccccc21	8% (inactive)
CC(CN(C)C)C(=O)/C=C/c1ccc(C(C)C)cc1 (centres undefined)	11% (inactive)
CSc1cccc(N2C(=O)C=CC2=O)c1	69% (inactive)
O=c1c2ccccc2nc(-c2ccccc2)n1NC(=S)Nc1ccc(Cl)cc1[N+](=O)[O-]	8% (inactive)
COc1ccc(OC(C)=O)c2c1CCC=CC2=O	14% (inactive)
CC(=O)Nc1ccc2c(c1)Cc1cccc(F)c1-2	29% (inactive)
CCC(c1ccc(O)cc1)C(O)(CC)c1ccc(O)cc1 (centres undefined)	-24% (inactive)
Cn1c(-c2ccccc2)c(CCNC(=O)C2CCC2)c2ccccc21	7% (inactive)
FC(F)(F)c1ccccc1NC(=S)SCc1ccco1	-4% (inactive)
O=[N+]([O-])C1=Cc2cc(Cl)ccc2OC1c1cccc2ccccc12 (centres undefined)	97% (active)
NC(=O)c1c(Cl)nc2n1CCS2	-2% (inactive)
CCCCCC(C)C1=NC(C)(C)CC(C)O1 (centres undefined)	-62% (inactive)
CCCCCCCCCCCCCCCCN(C)c1ccc(S(=O)(=O)O)cc1[N+](=O)[O-]	24% (inactive)
O=C(c1cccnc1)N(C1CCCCC1)C1CCCCC1	1% (inactive)
